# In article PMC7862700, “An all-to-all approach to the identification of sequence-specific readers for epigenetic DNA modifications on cytosine”:
# Legend:
# Test in all cases: DAPPL (digital affinity profiling via proximity ligation, sequencing); 10 mM Tris-HCl pH 7.5, 50 mM NaCl, 1 mM DTT, 4% glycerol, room temperature, 30 min; GST-TFs on glutathione beads, 16-mer random dsDNA library, 0.1% formaldehyde crosslink after washing; high values mean tight binding
# FLI1 = molecular target: T1, FLI1 (Homo sapiens, UniProt Q01543 1-452); conditions: protein: recombinant; tags: N-terminal GST; dsDNA, one strand shown
# T1 sequence: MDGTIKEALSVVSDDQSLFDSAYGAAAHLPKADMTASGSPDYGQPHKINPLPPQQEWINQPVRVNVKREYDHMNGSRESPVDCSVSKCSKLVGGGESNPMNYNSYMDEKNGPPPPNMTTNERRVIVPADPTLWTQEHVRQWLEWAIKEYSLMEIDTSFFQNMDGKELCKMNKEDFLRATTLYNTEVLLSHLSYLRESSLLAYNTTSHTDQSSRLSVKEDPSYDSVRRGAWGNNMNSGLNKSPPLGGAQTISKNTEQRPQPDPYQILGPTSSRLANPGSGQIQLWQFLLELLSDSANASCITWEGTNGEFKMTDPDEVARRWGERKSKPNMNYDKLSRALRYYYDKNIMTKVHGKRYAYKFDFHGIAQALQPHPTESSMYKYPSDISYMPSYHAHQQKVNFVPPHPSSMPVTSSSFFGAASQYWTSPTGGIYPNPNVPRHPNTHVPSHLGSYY
# Procedure, shortened: (§1)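 Sequencing on an Illumina NextSeq500 followed washing, crosslinking with 0.1% formaldehyde, proximity ligation (BsaI/T4 ligase, 1 h, 37 °C) and PCR amplification of pools that had been incubated for 30 min at room temperature with 200 nmole of a random double-stranded 16-mer DNA library in Tris/NaCl/DTT/glycerol buffer. Each pool held DNA-barcoded human transcription factors, expressed in yeast as GST fusions and captured on glutathione beads, plus a tag-only sample. Binding signal is a hexamer's read frequency for a factor divided by its frequency in the tag-only sample.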
# ELK1 = molecular target: T2, ELK1 (Homo sapiens, UniProt P19419 1-428); conditions: protein: recombinant; tags: N-terminal GST; dsDNA, one strand shown
# T2 sequence: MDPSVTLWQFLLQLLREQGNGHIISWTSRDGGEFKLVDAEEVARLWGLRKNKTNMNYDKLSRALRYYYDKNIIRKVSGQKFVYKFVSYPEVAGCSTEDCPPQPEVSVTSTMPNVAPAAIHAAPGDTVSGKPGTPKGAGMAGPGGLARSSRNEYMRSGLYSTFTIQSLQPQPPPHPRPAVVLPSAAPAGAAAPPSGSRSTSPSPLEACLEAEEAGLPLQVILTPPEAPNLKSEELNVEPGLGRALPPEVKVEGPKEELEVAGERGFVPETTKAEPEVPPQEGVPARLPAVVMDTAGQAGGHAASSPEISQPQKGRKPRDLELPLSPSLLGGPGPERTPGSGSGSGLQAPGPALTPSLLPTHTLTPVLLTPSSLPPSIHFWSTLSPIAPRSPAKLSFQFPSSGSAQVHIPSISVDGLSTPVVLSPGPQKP
# Procedure, shortened: as §1
# GABPA = molecular target: T3, GABPA (Homo sapiens, UniProt Q06546 1-454); conditions: protein: recombinant; tags: N-terminal GST; dsDNA, one strand shown
# T3 sequence: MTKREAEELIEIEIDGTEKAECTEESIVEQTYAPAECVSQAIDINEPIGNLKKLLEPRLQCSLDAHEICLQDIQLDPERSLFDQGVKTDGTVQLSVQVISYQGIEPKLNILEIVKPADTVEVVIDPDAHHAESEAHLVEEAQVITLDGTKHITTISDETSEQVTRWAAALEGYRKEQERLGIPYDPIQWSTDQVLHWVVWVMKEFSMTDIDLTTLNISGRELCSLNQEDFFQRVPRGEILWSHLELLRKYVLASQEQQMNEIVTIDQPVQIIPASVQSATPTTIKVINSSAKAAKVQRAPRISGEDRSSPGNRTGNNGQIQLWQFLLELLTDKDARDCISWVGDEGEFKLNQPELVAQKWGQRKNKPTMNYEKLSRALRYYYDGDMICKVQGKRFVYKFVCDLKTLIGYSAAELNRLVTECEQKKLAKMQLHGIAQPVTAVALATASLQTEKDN
# Procedure, shortened: as §1
# ERG = molecular target: T4, ERG (Homo sapiens, UniProt P11308 1-479); conditions: protein: recombinant; tags: N-terminal GST; dsDNA, one strand shown
# T4 sequence: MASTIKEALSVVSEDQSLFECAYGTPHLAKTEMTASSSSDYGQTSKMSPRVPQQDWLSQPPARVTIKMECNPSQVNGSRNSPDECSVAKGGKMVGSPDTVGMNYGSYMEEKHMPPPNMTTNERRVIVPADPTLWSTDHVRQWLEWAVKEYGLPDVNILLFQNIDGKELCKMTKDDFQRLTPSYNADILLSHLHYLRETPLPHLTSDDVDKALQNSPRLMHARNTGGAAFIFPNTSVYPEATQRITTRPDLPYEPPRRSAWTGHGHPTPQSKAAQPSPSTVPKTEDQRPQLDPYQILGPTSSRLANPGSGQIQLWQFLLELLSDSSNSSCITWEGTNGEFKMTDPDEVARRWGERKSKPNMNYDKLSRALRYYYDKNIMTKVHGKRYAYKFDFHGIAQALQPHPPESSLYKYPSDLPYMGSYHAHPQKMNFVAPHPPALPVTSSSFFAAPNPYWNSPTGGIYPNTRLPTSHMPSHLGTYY
# Procedure, shortened: as §1
# ELF1 = ELF1 (Homo sapiens, UniProt P32519 1-619); conditions: protein: recombinant; tags: N-terminal GST; dsDNA, one strand shown
# Procedure, shortened: as §1
# EHF = molecular target: T5, EHF (Homo sapiens, UniProt Q9NZC4 1-300); conditions: protein: recombinant; tags: N-terminal GST; dsDNA, one strand shown
# T5 sequence: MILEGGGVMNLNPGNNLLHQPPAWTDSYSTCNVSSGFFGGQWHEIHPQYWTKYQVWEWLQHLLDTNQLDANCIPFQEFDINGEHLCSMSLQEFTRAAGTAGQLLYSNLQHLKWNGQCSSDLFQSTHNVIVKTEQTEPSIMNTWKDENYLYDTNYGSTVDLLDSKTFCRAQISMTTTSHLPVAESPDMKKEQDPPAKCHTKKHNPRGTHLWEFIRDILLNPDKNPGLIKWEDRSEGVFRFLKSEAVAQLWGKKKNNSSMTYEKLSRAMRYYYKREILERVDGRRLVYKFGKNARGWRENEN
# Procedure, shortened: as §1
# SPI1 = SPI1 (Homo sapiens, UniProt P17947 1-270); conditions: protein: recombinant; tags: N-terminal GST; dsDNA, one strand shown
# Procedure, shortened: as §1
# SPIB = SPIB (Homo sapiens, UniProt Q01892 1-262); conditions: protein: recombinant; tags: N-terminal GST; dsDNA, one strand shown
# Procedure, shortened: as §1
# ELK3 = molecular target: T6, ELK3 (Homo sapiens, UniProt P41970 1-407); conditions: protein: recombinant; tags: N-terminal GST; dsDNA, one strand shown
# T6 sequence: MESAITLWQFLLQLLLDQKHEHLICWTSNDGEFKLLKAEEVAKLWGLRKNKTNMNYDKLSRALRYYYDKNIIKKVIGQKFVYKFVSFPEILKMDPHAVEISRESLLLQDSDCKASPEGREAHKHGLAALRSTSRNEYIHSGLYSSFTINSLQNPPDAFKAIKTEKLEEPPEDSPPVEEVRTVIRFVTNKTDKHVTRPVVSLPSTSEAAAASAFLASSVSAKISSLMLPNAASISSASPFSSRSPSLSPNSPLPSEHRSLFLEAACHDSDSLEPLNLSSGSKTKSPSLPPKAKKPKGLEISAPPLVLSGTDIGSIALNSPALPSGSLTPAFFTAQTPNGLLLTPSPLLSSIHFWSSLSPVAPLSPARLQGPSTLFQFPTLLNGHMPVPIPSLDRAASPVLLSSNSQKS
# Procedure, shortened: as §1
# FEV = molecular target: T7, FEV (Homo sapiens, UniProt Q99581 1-238); conditions: protein: recombinant; tags: N-terminal GST; dsDNA, one strand shown
# T7 sequence: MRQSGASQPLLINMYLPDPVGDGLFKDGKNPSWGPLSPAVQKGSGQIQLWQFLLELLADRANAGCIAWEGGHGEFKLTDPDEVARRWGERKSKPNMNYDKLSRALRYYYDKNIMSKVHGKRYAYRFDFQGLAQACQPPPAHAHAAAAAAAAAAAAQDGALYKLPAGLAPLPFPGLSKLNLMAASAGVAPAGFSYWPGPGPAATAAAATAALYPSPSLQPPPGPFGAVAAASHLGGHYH
# Procedure, shortened: as §1
# ETV5 = ETV5 (Homo sapiens, UniProt P41161 1-510); conditions: protein: recombinant; tags: N-terminal GST; dsDNA, one strand shown
# Procedure, shortened: as §1
# HSF1 = HSF1 (Homo sapiens, UniProt Q00613 1-529); conditions: protein: recombinant; tags: N-terminal GST; chain copies: 3; dsDNA, one strand shown
# Procedure, shortened: as §1
# SPIC = molecular target: T8, SPIC (Homo sapiens, UniProt Q8N5J4 1-248); conditions: protein: recombinant; tags: N-terminal GST; dsDNA, one strand shown
# T8 sequence: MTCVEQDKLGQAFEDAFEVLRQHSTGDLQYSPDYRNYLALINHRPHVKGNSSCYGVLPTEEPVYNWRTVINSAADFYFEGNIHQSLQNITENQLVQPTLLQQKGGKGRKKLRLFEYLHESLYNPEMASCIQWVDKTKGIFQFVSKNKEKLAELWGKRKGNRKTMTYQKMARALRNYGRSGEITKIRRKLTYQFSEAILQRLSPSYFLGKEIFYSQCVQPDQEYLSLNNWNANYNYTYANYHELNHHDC
# Procedure, shortened: as §1
# ELF4 = ELF4 (Homo sapiens, UniProt Q99607 1-663); conditions: protein: recombinant; tags: N-terminal GST; dsDNA, one strand shown
# Procedure, shortened: as §1
# ELK4 = molecular target: T9, ELK4 (Homo sapiens, UniProt P28324-2 1-405); conditions: protein: recombinant; tags: N-terminal GST; dsDNA, one strand shown
# T9 sequence: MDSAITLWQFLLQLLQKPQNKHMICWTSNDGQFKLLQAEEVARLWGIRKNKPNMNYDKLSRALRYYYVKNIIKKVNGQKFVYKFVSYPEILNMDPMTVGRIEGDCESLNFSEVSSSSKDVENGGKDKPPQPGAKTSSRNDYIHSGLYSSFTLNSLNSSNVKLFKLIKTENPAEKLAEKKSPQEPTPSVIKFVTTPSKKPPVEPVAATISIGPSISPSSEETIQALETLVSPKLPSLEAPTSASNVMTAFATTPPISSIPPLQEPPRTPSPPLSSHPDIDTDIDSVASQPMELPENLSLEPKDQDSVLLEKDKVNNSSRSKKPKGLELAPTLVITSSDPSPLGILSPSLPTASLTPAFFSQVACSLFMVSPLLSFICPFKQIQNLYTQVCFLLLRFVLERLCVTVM
# Procedure, shortened: as §1
# ETV2 = molecular target: T10, ETV2 (Homo sapiens, UniProt O00321 1-342); conditions: protein: recombinant; tags: N-terminal GST; dsDNA, one strand shown
# T10 sequence: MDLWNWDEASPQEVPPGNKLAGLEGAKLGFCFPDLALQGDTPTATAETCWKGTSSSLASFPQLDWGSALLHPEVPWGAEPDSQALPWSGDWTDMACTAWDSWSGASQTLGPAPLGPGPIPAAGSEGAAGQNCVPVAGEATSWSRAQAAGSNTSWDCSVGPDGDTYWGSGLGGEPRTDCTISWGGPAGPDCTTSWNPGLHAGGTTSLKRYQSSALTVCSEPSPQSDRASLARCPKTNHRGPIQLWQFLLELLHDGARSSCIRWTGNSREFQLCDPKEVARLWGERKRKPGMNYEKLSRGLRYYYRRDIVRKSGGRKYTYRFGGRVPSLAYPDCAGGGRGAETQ
# Procedure, shortened: as §1
# ELF3 = molecular target: T11, ELF3 (Homo sapiens, UniProt P78545 1-371); conditions: protein: recombinant; tags: N-terminal GST; dsDNA, one strand shown
# T11 sequence: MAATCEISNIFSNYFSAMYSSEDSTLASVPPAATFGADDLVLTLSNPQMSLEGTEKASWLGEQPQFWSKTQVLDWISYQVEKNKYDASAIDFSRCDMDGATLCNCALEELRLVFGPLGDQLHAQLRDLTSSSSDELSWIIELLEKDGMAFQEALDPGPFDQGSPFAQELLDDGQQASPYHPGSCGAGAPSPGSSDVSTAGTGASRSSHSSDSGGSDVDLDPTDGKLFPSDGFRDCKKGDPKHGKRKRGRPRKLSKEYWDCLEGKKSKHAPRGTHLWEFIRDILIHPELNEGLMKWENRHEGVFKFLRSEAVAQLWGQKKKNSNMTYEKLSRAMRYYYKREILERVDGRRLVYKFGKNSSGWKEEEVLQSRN
# Procedure, shortened: as §1
# CRX = CRX (Homo sapiens, UniProt O43186 1-299); conditions: protein: recombinant; tags: N-terminal GST; dsDNA, one strand shown
# Procedure, shortened: as §1
# ETV1 = ETV1 (Homo sapiens, UniProt P50549 1-477); conditions: protein: recombinant; tags: N-terminal GST; dsDNA, one strand shown
# Procedure, shortened: as §1
# Chain of ETV5 (P41161 whole entry): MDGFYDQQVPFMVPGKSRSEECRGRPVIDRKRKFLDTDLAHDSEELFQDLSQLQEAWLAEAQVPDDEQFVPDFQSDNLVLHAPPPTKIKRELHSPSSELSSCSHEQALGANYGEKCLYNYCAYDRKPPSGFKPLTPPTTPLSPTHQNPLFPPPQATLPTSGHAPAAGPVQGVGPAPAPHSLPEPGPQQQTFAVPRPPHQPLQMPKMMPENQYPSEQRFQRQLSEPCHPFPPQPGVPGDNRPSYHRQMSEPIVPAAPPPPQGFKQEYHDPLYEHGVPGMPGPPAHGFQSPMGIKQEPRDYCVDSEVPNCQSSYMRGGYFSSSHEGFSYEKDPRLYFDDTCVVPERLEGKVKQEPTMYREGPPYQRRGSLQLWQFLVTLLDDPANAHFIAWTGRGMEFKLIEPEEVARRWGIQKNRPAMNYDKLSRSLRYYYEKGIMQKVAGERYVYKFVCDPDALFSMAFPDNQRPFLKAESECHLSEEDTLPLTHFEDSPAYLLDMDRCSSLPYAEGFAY
# Chain of HSF1 (Q00613 whole entry): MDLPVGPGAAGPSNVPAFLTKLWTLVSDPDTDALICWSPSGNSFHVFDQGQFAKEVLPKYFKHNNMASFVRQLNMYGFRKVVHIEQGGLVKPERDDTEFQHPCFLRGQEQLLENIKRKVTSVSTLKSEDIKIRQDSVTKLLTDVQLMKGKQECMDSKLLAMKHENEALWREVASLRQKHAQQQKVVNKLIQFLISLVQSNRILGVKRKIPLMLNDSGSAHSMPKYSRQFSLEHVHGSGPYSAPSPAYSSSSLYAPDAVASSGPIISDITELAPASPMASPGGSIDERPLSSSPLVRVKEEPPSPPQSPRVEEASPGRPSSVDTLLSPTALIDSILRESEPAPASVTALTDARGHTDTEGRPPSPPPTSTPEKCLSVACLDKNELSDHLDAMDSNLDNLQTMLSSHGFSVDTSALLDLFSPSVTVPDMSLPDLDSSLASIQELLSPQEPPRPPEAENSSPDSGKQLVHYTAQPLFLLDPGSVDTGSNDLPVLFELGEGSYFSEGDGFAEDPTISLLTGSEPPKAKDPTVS
# Chain of CRX (O43186 whole entry): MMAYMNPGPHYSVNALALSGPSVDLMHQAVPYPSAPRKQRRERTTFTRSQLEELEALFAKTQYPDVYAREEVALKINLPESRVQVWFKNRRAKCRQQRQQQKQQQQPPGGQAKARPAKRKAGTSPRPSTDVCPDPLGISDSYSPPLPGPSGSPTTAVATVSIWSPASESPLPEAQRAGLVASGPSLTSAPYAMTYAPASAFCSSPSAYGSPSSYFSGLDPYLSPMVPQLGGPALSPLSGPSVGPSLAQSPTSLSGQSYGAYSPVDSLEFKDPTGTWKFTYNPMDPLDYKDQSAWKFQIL
# Chain of ELF1 (P32519 whole entry): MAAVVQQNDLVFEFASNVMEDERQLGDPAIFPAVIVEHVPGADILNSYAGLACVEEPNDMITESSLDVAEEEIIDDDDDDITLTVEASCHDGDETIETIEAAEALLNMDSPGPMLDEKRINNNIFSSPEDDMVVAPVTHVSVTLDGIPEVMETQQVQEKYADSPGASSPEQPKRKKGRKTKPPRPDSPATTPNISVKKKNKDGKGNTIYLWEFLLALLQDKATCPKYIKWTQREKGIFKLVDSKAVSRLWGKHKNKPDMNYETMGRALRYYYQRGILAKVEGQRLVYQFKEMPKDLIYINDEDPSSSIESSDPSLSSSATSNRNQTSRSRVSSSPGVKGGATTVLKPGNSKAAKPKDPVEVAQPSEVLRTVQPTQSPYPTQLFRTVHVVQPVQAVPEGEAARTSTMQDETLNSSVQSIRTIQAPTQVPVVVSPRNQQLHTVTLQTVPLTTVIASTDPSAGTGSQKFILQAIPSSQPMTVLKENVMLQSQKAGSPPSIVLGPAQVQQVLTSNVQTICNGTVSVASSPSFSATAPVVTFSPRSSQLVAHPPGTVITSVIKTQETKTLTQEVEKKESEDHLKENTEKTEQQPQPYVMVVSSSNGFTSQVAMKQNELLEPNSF
# Chain of ELF4 (Q99607 whole entry): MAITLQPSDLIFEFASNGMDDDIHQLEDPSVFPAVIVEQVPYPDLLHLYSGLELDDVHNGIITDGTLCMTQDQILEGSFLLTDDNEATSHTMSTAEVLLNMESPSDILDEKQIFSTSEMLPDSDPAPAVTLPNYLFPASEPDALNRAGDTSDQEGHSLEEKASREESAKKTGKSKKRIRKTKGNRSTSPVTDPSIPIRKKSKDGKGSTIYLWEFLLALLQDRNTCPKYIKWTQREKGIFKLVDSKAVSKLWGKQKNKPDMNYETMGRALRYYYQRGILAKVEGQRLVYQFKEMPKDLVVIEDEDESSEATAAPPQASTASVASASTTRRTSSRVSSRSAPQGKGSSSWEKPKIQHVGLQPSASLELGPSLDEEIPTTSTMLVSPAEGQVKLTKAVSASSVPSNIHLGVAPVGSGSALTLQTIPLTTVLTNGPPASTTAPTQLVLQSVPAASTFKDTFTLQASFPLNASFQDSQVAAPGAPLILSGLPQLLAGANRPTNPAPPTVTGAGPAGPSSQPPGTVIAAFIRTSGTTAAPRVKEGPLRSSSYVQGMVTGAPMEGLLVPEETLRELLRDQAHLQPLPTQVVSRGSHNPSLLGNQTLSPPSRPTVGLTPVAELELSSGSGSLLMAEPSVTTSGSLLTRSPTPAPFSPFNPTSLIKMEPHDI
# Chain of ETV1 (P50549 whole entry): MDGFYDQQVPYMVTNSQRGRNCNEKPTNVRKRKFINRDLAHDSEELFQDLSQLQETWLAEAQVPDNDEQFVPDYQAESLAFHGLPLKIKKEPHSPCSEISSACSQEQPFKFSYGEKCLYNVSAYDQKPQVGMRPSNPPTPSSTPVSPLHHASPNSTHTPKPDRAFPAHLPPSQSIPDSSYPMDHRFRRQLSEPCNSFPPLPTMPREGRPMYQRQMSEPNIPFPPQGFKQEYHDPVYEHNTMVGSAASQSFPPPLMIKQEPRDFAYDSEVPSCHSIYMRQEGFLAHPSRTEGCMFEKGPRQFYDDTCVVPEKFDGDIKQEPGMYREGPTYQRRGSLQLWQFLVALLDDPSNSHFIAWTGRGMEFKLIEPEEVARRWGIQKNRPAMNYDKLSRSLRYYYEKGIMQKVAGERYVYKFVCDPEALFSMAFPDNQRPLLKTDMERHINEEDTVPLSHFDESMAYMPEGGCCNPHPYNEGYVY
# Chain of SPIB (Q01892 whole entry): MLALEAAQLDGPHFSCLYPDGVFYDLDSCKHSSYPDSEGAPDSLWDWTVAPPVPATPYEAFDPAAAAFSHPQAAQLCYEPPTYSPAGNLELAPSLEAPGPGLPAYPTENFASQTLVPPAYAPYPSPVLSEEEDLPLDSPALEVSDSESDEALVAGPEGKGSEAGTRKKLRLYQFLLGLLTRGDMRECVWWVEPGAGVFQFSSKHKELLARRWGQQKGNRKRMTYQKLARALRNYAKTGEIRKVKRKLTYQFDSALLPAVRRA
sequence,measurement,setting,value
GCTAAA,binding signal,FLI1,"1.06 fold enrichment (6-mer frequency, TF over GST control)"
same,binding signal,ELK1,"1.12 fold enrichment (6-mer frequency, TF over GST control)"
same,binding signal,GABPA,"1.07 fold enrichment (6-mer frequency, TF over GST control)"
same,binding signal,ERG,"1.07 fold enrichment (6-mer frequency, TF over GST control)"
same,binding signal,ELF1,"1.08 fold enrichment (6-mer frequency, TF over GST control)"
same,binding signal,EHF,"1.06 fold enrichment (6-mer frequency, TF over GST control)"
same,binding signal,SPI1,"1.16 fold enrichment (6-mer frequency, TF over GST control)"
same,binding signal,SPIB,"1.14 fold enrichment (6-mer frequency, TF over GST control)"
same,binding signal,ELK3,"1.04 fold enrichment (6-mer frequency, TF over GST control)"
same,binding signal,FEV,"1.05 fold enrichment (6-mer frequency, TF over GST control)"
same,binding signal,ETV5,"1.15 fold enrichment (6-mer frequency, TF over GST control)"
same,binding signal,HSF1,"1.17 fold enrichment (6-mer frequency, TF over GST control)"
same,binding signal,SPIC,"1.09 fold enrichment (6-mer frequency, TF over GST control)"
same,binding signal,ELF4,"1.06 fold enrichment (6-mer frequency, TF over GST control)"
same,binding signal,ELK4,"1.11 fold enrichment (6-mer frequency, TF over GST control)"
same,binding signal,ETV2,"1.12 fold enrichment (6-mer frequency, TF over GST control)"
same,binding signal,ELF3,"1.07 fold enrichment (6-mer frequency, TF over GST control)"
same,binding signal,CRX,"1.4 fold enrichment (6-mer frequency, TF over GST control)"
same,binding signal,ETV1,"1.26 fold enrichment (6-mer frequency, TF over GST control)"
